Screens as filed in PubChem BioAssay.
VDR inh = inhibitors of human vitamin D receptor; Potency, µM, for the others: max response, negative = inhibition, most hits filed as inhibitors; 0.93% of 400,000 active; VDR-SRC2-3 peptide fluorescence polarization, 2 h; P11473; AID 504847; further: on the % scale 0 is the no-effect control and ±100 the full control effect
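Fluorescence polarization assay measuring small-molecule disruption of VDR binding to the coregulator peptide SRC2-3. Compounds were pin-transferred (23 nl) into the reagent mix and incubated 2 h at room temperature before reading.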
TrxR1 substrate = rat thioredoxin reductase 1 substrate activity; O89049; purified TrxR1 substrate turnover, NADPH consumption readout; Potency, µM (highest dose often 114 µM), without a hit: at the top dose activity change, negative = substrate turnover; 0.01% of 390,000 active; further: on the % scale 0 is the no-effect control and ±100 the full control effect; nearly all actives have a fitted effect of over 50% in size
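Rat TrxR1, dispensed at 90 nM, was prereduced with 400 uM NADPH (final) for 5 min at ~22 deg C, then incubated with compound 15 min before 400 uM selenite. A first-read NADPH fluorescence drop versus no-compound background flagged substrates.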
rTrxR1 inhibitor = blocks rat thioredoxin reductase 1; O89049; recombinant rTrxR1, NADPH fluorescence consumption, selenite substrate; Potency, µM (series often up to 114 µM), without a hit: at the highest dose activity change, negative = inhibition, usual class: inhibitors; 1% of 390,000 active; further: on the % scale 0 is the no-effect control and ±100 the full control effect; nearly all actives have a fitted effect of over 65% in size
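Rat TrxR1 (90 nM in the dispensed reagent) was pre-reduced with 400 uM NADPH for 5 min at room temperature, then incubated with compound for 15 min. After 400 uM selenite was added, NADPH fluorescence (Ex 340/Em 450 nm) was followed for 8 min.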
Vif-APOBEC3F blk = blocks the Vif interaction with APOBEC3F; HeLa A3F-eYFP + Vif (tagged APOBEC3F with the HIV-1 protein that degrades it), YFP fluorescence increase; Potency, µM (top dose mostly 46.1 µM), inactives show top-dose activity, negative = active; 0.2% of 390,000 active; further: % of control where 0% means no effect; nearly all actives have a fitted effect of over 65% in size
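Fluorescence increase (Ex 488/Em 500-530) after overnight compound treatment at 37 deg C flags inhibition of Vif-driven A3F-eYFP loss in stable HeLa A3F-eYFP/Vif cells seeded overnight beforehand.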
Vif-A3G inh = Vif-A3G binding inhibition; AID 602310; Potency, µM (top dose mostly 46.1 µM), for inactives: at the highest dose activity, negative = active, usual class: inhibitors; 0.076% of 410,000 active; HeLa A3G-eYFP + Vif (tagged APOBEC3G with the HIV-1 protein that degrades it), YFP fluorescence, overnight; further: on the % scale 0 is the no-effect control and ±100 the full control effect; nearly all actives have a fitted effect of over 60% in size
Target sequence (Q9HC16 whole entry, looked up): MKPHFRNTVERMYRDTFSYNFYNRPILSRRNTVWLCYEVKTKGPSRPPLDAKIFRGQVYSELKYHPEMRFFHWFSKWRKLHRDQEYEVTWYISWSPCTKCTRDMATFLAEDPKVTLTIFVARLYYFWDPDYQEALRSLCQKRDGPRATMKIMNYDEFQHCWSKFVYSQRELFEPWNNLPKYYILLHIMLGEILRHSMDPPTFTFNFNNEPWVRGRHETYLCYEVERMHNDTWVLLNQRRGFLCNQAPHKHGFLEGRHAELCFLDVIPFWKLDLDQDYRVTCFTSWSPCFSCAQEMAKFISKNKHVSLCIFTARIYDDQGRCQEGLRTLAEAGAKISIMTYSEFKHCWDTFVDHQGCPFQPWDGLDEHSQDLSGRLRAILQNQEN
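Read-out is eYFP fluorescence (Ex 488/Em 500-530) from Vif-expressing HeLa A3G-eYFP cells; more signal means A3G escaped Vif-mediated degradation. Cells plated overnight, compound pinned in, incubated overnight at 37 deg C.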
* marks the source's active call; other numbers are inactive results; ? = inconclusive; nt = no result shown; [ ] = dose if it differs, or a comment. Sampled rows, rich in hits. Any-hit rate of the full collection: about 1.8%. The call rests on the fitted dose curve; in most records, active means well fitted curve in the direction sought with a large enough effect; inconclusive means small, poorly fitted or top-dose-only effect, or another doubt; inactive means no such curve, though single readings can be large; an effect the other way counts as inactive or inconclusive. Potency means the concentration at half of the fitted maximal effect.

SMILES	VDR inh	TrxR1 substrate	rTrxR1 inhibitor	Vif-APOBEC3F blk	Vif-A3G inh
O=C1CCCCc2sc(Br)c([N+](=O)[O-])c2N1	-27%	9%[57.1 µM]	10µM*	2%	0%
C[C@H]1CC2[C@@H]3CCC4=CC(=O)C=C[C@]4(C)[C@@]3(F)[C@@H](O)C[C@]2(C)[C@@]1(O)C(=O)CO (some centres undefined)	nt	nt	-5%	nt	nt
O=C(NC1CC1)c1ccc(NC(=O)C2CCC2)cc1	79µM*	-6%	17%	0%	-1%
Nc1sc2c(c1C(=O)c1ccccc1)CCCC2	?	-9%	?	-10%	0%
NS(=O)(=O)c1ccc2c(c1)C1C=CCC1C(C1CC=CCC1)N2 (centres undefined)	-2%	1%	40µM*	2%	2%
CC(C)(C)n1ncc2c(=O)n(Cc3cc(C(F)(F)F)ccc3Cl)cnc21	nt	-4%	1%	nt	2%
Cc1cc(Cl)nc2nc(Cl)ccc12	nt	-3%	-7%[0.0914 µM]	nt	1%
CN(C)c1ccc(/C=C/c2nc3ccccc3s2)cc1Cl	nt	-11%	-2%	nt	5%
Cc1cc2oc3ccc(NCCCN4CCOCC4)cc3c(=O)c2cc1C	-8%	6%	6%	-9%	-1%
C=CCOc1ccc(C=CC(=O)c2c(O)c(OC)c(OC)c(OC)c2OC)cc1	45µM*	9%[57.1 µM]	-2%[11.4 µM]	-22%	-19%
COc1ccccc1-c1cc(C(F)(F)F)nc(S(C)(=O)=O)n1	?	5%	35µM*	-3%	?
Cc1c(C(=O)Nc2ccc(F)cc2F)oc2ccc3c(c12)C(=O)CC(C)(C)O3	0%	5%	3%	-5%	-5%
Cc1ccccc1-c1cncnc1NCc1cccnc1	50µM*	nt	nt	nt	nt
COc1cccc(C(C2C(=O)CC(C)(C)CC2=O)C2C(=O)CC(C)(C)CC2=O)c1	?	5%	?	-1%	2%
CCCCOc1ccc(CC(=O)N(C)OC)cc1	nt	8%	17%	nt	5%
C/C1=C2/[N-]C(C(CC(N)=O)[C@@]2(C)CCC(=O)NCC(C)OP(=O)([O-])O[C@H]2[C@@H](O)[C@@H](n3cnc4cc(C)c(C)cc43)O[C@@H]2CO)[C@]2(C)N=C(/C(C)=C3N=C(/C=C4N=C1C(CCC(N)=O)C\4(C)C)[C@@H](CCC(N)=O)[C@]\3(C)CC(N)=O)[C@@H](CCC(N)=O)[C@]2(C)CC(N)=O.CC(=O)O.[Co] (some centres undefined)	10µM*	nt	nt	nt	nt
Cc1cc2ccccc2c[n+]1CC(=O)c1ccc(F)cc1	nt	12%	5%	nt	-2%
CC(=O)c1cccc(NC(=O)COC(=O)c2ccccc2OCc2cccc(Br)c2)c1	nt	10%	12%	nt	nt
COc1ccc(NS(=O)(=O)c2cc(N)ccc2N2CCCCC2)cc1	-2%	-8%	6%	-4%	-17%
COC(=O)C(NC(=O)COc1ccccc1)(Nc1nc2c(s1)CCCC2)C(F)(F)F (centres undefined)	-16%	-7%	32µM*	2%	-1%
Cc1ccccc1-c1cc(N(C)Cc2ccco2)ncn1	45µM*	nt	nt	nt	nt
CCCN1CNc2c(c(=O)[nH]c(=S)n2CCc2ccc(OCC)c(OCC)c2)C1	-5%	-10%	-24%	nt	nt
O=c1c(-c2ccccc2)c1-c1ccccc1	45µM*	nt	nt	nt	nt
